Inconclusive results are not listed. A call without a number means that no potency is given here. Activity calls are given as the source filed them. Unless noted, the call rests on the fitted dose curve; in most records, active means well fitted curve in the direction sought with a large enough effect in the repeat runs; inconclusive means weak or mixed curves; inactive means no such curve, though single readings can be large; an effect the other way counts as inactive or inconclusive.
Assays:
[1] = qHTS assay to identify small molecule agonists of the androgen receptor (AR) signaling pathway in the presence of an antagonist - cell viability counter screen (AID 1259379);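 further: MDA-kb2 human breast cancer cells carrying an MMTV luciferase reporter; series mostly up to about 92 µM; nearly all actives have a fitted effect of over 25% in size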
Summary of the method: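 Nilutamide-containing (3.0uM final) MDA-kb2 cultures, 3,000 cells/well, were treated with compounds across 15 concentrations. After 16 hr at 37C with no CO2, cell viability was determined by CellTiter-Fluor fluorescence in the luciferase assay wells.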

[2] = qHTS assay to identify small molecule agonists of the estrogen receptor beta (ER-beta) signaling pathway - cell viability counter screen (AID 1259380); further: nearly all actives have a fitted effect of over 30% in size; further: potency means the concentration at half of the fitted maximal effect
Summary of the method: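 Steps: plate ER-beta-UAS-bla HEK293T cells, rest 6 hr; add compounds in DMSO; incubate 16 hr at 37C, 5% CO2; add FRET substrate 2 hr; add CellTiter-Glo, wait 30 min at room temperature; read luminescence.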

[3] = qHTS assay to identify small molecule antagonists of the estrogen receptor beta (ER-beta) signaling pathway - cell viability counter screen (AID 1259382);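 further: HEK293T cells carrying ER-beta-UAS-bla reporter stimulated with estradiol; series mostly up to about 92 µM; nearly all actives have a fitted effect of over 55% in size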
Summary of the method: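 Viability is scored by CellTiter-Glo luminescence (30 min, room temperature) in ER-beta-UAS-bla HEK293T wells already read for reporter fluorescence. Compound exposure lasts 16 hr at 37C alongside 1nM 17-beta-estradiol in charcoal-stripped serum medium.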

[4] = target: Estrogen receptor (Homo sapiens) (UniProt P03372); assay: qHTS assay to identify small molecule agonists of the estrogen receptor alpha (ER-alpha) signaling pathway in the presence of an antagonist (AID 1259383; calls by dose curve; further: top concentration of the series differs between compounds; nearly all actives have a fitted effect of over 15% in size)
Chain of Estrogen receptor (Homo sapiens) (P03372 whole entry, looked up): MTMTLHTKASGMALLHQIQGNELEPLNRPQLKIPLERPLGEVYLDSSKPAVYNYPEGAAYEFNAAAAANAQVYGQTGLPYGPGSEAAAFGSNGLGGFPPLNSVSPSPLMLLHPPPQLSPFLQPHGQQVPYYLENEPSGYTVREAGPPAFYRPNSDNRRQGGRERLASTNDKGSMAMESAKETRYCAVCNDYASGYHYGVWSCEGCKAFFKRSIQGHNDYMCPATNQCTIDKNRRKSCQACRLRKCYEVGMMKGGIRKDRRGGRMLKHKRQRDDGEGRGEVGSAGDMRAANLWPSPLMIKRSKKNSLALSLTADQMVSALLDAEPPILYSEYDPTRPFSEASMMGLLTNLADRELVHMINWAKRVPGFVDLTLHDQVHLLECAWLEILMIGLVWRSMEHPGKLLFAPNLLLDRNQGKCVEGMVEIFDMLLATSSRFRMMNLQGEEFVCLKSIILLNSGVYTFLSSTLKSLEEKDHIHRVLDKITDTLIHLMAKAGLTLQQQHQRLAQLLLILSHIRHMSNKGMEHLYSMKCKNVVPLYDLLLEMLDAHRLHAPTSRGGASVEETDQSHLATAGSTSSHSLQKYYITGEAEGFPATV
Summary of the method: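 Readout was ERE-driven luciferase luminescence in VM7Luc4E2 cells, which express full-length ER-alpha endogenously. Compounds were tested at 15 concentrations for 22hr alongside 10.0nM ICI-182,780 (final concentration).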

[5] = qHTS assay to identify small molecule agonists or antagonists of the thyroid stimulating hormone receptor (TSHR) signaling pathway - wild type cell line counter screen (AID 1259384; calls by dose curve)
Summary of the method: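 Counter screen in untransfected Hek293: compounds (15-point titration, triplicate) plus phosphodiesterase inhibitor Ro20-1724 added after 18 h plating; 30 min RT. Intracellular cAMP via competitive d2/cryptate immunoassay, 1 h incubation.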

[6] = target: Thyrotropin receptor (Homo sapiens) (UniProt P16473); assay: qHTS assay to identify small molecule antagonists of the thyroid stimulating hormone receptor (TSHR) signaling pathway (AID 1259385; calls by dose curve; further: nearly all actives have a fitted effect of over 20% in size; further: potency means the concentration at half of the fitted maximal effect)
Chain of Thyrotropin receptor (Homo sapiens) (P16473 whole entry, looked up): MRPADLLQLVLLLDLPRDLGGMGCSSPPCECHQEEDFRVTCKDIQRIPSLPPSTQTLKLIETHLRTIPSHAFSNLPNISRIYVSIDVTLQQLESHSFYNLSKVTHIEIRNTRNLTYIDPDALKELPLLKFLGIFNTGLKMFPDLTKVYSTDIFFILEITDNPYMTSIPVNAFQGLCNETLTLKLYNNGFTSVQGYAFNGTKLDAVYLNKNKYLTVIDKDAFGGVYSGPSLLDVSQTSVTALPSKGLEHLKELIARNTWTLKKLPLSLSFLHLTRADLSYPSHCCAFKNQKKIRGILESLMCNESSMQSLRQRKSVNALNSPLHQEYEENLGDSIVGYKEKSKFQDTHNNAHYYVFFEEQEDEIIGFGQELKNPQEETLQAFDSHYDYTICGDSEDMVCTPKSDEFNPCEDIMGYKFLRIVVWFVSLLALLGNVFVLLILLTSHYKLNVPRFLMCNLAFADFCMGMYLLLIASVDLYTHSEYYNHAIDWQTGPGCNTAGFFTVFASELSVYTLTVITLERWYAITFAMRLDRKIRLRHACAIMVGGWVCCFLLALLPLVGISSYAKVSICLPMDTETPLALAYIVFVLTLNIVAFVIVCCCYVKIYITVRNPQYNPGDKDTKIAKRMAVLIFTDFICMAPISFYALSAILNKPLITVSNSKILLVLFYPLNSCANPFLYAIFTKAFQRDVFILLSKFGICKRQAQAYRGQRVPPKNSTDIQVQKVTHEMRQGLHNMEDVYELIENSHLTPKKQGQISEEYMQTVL
Summary of the method: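 Antagonist mode: compound-treated TSHR-expressing HEK293 cells were stimulated with 1.5 ng/mL TSH (final) in presence of Ro20-1724 for 30 min at RT. HTRF cAMP detection after 1 h; each compound tested at 15 concentrations, triplicate.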

[7] = qHTS assay to identify small molecule agonists of the estrogen receptor alpha (ER-alpha) signaling pathway in the presence of an antagonist - cell viability counter screen (AID 1259386);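 further: cells exposed to compounds for 22 h at 37 °C before the viability read; nearly all actives have a fitted effect of over 30% in size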; further: potency means the concentration at half of the fitted maximal effect
Summary of the method: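 In this counter screen, compound effects on VM7Luc4E2 viability were tested in the presence of the antagonist ICI-182,780 at 10.0nM final. Compounds were dosed at 15 concentrations, exposure lasted 22hr, and the CellTiter-Fluor signal was read.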

[8] = target: Progesterone receptor (Homo sapiens) (UniProt P06401); assay: qHTS assay to identify small molecule agonists of the progesterone receptor (PR) signaling pathway (AID 1346784; calls by dose curve; further: nearly all actives have a fitted effect of over 30% in size)
Chain of Progesterone receptor (Homo sapiens) (P06401 whole entry, looked up): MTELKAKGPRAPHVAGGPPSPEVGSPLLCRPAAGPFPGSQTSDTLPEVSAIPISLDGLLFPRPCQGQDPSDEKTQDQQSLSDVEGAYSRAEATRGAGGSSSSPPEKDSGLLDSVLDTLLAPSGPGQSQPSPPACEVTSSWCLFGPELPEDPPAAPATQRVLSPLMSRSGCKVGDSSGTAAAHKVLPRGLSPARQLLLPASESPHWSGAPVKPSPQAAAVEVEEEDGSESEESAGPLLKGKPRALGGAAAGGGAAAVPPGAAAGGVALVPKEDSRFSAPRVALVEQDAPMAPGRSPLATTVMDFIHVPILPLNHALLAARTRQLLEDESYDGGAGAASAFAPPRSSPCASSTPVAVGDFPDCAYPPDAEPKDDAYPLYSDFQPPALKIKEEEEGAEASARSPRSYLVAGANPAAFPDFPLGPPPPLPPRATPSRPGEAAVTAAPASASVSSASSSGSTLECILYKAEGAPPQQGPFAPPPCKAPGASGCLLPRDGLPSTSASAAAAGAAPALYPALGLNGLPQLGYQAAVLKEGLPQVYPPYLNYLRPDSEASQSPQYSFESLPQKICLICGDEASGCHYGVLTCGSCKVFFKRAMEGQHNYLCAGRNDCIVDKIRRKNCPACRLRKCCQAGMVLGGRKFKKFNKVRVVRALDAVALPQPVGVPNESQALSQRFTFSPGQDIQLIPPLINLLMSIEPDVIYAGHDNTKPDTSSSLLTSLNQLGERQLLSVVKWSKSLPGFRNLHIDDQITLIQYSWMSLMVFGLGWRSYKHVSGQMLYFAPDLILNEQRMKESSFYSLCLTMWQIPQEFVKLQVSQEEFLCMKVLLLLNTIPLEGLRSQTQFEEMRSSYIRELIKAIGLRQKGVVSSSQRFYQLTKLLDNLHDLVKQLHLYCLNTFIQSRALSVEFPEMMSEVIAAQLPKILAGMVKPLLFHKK
Summary of the method: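 The screen uses PR-UAS-bla HEK 293T cells in charcoal-stripped serum (2%). Compounds are applied for 16 hr at 37C after a 6 hr pre-incubation, and reporter activity is detected with a FRET beta-lactamase substrate after 2 hr at room temperature.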

[9] = target: Progesterone receptor (Homo sapiens) (UniProt P06401); assay: qHTS assay to identify small molecule antagonists of the progesterone receptor (PR) signaling pathway (AID 1346795; active means well fitted inhibition curve with a large enough effect in the signal ratio in the repeat runs, not every such curve was filed as active; the % refers to the signal ratio; further: potency means the concentration at half of the fitted maximal effect)
Summary of the method: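 After 6 hr plating at 37C in 2% stripped-serum medium, PR-UAS-bla HEK293T cells got compounds, then 1 nM R5020. Sixteen hours later, LiveBLAzer substrate was applied for 2 hr at room temperature and fluorescence was recorded.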

[10] = qHTS assay to identify small molecule agonists of the progesterone receptor (PR) signaling pathway - cell viability counter screen (AID 1346799; calls by dose curve; further: nearly all actives have a fitted effect of over 45% in size)
Summary of the method: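 Viability was scored by ATP luminescence (CellTiter-Glo, 30 min, room temperature) in the same wells used for the reporter readout, after 16 hr compound exposure of PR-UAS-bla HEK293T cells.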

[11] = qHTS assay to identify small molecule antagonists of the TGF-beta/Smad signaling pathway - cell viability counter screen (AID 1346824); further: nearly all actives have a fitted effect of over 50% in size
Summary of the method: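 Cytotoxicity counter-screen run in the same wells as the beta-lactamase Smad reporter read: CellTiter-Glo luminescence after 30 min at room temperature. HEK 293T SBE-bla cells had 5 hr compound exposure at 37 C with TGF-beta1 (0.25 ng/mL stock).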

[12] = qHTS assay to identify small molecule agonists of the TGF-beta/Smad signaling pathway - cell viability counter screen (AID 1346829); further: top concentration of the series differs between compounds; nearly all actives have a fitted effect of over 45% in size
Summary of the method: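 Here the cytotoxicity of library compounds is measured in SBE-bla HEK 293T cells treated for 5 hr, using CellTiter-Glo added to wells already read for the beta-lactamase reporter.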

[13] = qHTS assay to identify small molecule agonists of the TGF-beta/Smad signaling pathway (AID 1346859; active means well fitted activation curve with a large enough effect in the signal ratio in the repeat runs, not every such curve was filed as active; the % refers to the signal ratio; further: series mostly up to about 77 µM)
Summary of the method: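 Dual-wavelength fluorescence (460/530 nm emission) quantified beta-lactamase expression under the Smad binding element in HEK 293T cells following 5 hr compound treatment at 37 C.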

[14] = target: Thyrotropin-releasing hormone receptor (Homo sapiens) (UniProt P34981); assay: qHTS assay to identify small molecule antagonists of the thyrotropin-releasing hormone receptor (TRHR) signaling pathway (AID 1346877; active means well fitted inhibition curve with a large enough effect in the repeat runs, not every such curve was filed as active; further: series mostly up to about 51 µM)
Chain of Thyrotropin-releasing hormone receptor (Homo sapiens) (P34981 whole entry, looked up): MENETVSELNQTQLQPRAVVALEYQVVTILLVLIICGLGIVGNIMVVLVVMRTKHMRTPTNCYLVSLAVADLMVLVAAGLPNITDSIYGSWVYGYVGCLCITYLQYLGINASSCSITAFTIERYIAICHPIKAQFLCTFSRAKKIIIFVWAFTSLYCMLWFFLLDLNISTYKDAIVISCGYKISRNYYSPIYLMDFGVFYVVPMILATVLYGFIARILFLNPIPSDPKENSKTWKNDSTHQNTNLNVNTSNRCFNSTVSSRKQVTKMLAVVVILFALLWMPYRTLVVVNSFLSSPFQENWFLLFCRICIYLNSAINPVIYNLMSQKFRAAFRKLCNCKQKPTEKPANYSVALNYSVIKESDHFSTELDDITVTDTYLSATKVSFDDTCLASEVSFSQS
Summary of the method: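 Kinetic fluorescence (3 min, 1 s resolution) following stimulation with TRH at 1 nM final; HEK293 cells bearing human TRHR; 5 min compound preincubation at RT; concentration-response over 15 points, triplicates.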

[15] = target: Thyrotropin-releasing hormone receptor (Homo sapiens) (UniProt P34981); assay: qHTS assay to identify small molecule agonists of the thyrotropin-releasing hormone receptor (TRHR) signaling pathway (AID 1346891; calls by dose curve;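 further: HEK293 cells expressing TRHR with calcium dye readout; series mostly up to about 58 µM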)
Summary of the method: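 Kinetic fluorescence (3 min, 1 s intervals) reported intracellular calcium after compound transfer onto TRHR-Hek293 cells pre-loaded with dye for 2 h at 37 °C.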

[16] = qHTS assay to identify small molecule antagonists of the progesterone receptor (PR) signaling pathway - cell viability counter screen (AID 1346798); further: series mostly up to about 92 µM; nearly all actives have a fitted effect of over 50% in size
Summary of the method: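 Viability was determined by ATP-based luminescence (CellTiter-Glo) in PR-UAS-bla HEK293T cells cultured in 2% charcoal-stripped serum and incubated 16 hr with compounds under R5020 stimulation.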

[17] = target: Androgen receptor (Homo sapiens) (UniProt P10275); assay: qHTS assay to identify small molecule agonists of the androgen receptor (AR) signaling pathway in the presence of an antagonist (AID 1259381; calls by dose curve; further: nearly all actives have a fitted effect of over 15% in size)
Chain of Androgen receptor (Homo sapiens) (P10275 whole entry, looked up): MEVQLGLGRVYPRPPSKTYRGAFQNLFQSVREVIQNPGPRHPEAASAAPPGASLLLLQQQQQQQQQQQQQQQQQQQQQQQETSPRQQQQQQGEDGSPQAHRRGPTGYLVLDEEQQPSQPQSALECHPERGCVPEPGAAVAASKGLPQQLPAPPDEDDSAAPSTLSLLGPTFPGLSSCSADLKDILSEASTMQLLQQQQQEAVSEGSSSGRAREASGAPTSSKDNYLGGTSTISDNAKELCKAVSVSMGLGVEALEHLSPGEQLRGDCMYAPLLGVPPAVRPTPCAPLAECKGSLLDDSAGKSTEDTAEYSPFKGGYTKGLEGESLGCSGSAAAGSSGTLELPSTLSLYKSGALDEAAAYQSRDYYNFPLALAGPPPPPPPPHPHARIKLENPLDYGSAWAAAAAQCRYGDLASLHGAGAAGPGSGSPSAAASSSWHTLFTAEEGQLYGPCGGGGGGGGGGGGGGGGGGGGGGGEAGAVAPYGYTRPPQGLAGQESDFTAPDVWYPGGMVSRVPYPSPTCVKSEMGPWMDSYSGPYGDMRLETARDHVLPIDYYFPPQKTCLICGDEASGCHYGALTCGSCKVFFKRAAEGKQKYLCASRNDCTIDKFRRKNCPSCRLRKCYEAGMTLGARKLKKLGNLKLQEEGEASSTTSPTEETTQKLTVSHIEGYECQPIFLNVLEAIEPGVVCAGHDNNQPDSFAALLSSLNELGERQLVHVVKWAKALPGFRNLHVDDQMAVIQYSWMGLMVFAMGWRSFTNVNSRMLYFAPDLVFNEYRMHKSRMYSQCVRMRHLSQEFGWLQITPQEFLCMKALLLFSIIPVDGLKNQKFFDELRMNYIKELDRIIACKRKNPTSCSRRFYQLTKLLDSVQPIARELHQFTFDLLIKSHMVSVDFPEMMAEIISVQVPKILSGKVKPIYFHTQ
Summary of the method: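 Reporter-gene luminescence from MDA-kb2 cells exposed 16hr at 37C (0% CO2) to 15-point compound titrations with 3.0uM final nilutamide as AR antagonist.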

[18] = target: Estrogen receptor beta (Homo sapiens) (UniProt Q92731); assay: qHTS assay to identify small molecule antagonists of the estrogen receptor beta (ER-beta) signaling pathway (AID 1259378; active means well fitted inhibition curve with a large enough effect in the signal ratio in the repeat runs, not every such curve was filed as active; the % refers to the signal ratio)
Chain of Estrogen receptor beta (Homo sapiens) (Q92731 whole entry, looked up): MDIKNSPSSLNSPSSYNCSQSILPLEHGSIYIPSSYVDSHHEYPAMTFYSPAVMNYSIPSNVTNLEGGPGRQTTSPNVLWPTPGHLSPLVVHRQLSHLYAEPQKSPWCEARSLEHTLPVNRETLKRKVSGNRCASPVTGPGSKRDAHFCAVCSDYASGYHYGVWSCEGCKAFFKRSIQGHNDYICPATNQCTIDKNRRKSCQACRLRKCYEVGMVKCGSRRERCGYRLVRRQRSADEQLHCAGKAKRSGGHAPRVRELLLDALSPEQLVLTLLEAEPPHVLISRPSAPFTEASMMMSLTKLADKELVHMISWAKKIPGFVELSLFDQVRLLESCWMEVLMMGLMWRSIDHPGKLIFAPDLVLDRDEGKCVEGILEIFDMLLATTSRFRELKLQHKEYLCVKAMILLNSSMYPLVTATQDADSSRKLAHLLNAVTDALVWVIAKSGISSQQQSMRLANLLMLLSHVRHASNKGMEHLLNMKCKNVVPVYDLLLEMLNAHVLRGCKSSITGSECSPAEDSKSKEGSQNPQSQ
Summary of the method: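 Antagonist mode: compounds added to beta-lactamase reporter HEK293T ER-beta-UAS cells stimulated with E2 (1nM final), 16 hr at 37C. LiveBLAzer B/G FRET substrate, 2 hours room temperature, fluorescence read-out.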

| SMILES | Potency [1] | Potency [2] | Potency [3] | Potency [4] | Potency [5] | Potency [6] | Potency [7] | outcome [8] | Potency [9] | Potency [10] | Potency [11] | Potency [12] | outcome [13] | outcome [14] | Potency [15] | Potency [16] | Potency [17] | Potency [18] |
| --- | --- | --- | --- | --- | --- | --- | --- | --- | --- | --- | --- | --- | --- | --- | --- | --- | --- | --- |
| CC(=O)O[C@H]1C[C@@H]2CC[C@@H]3[C@H](CC[C@@]4(C)[C@H]3C[C@H]([N+]3(C)CCCCC3)[C@@H]4OC(C)=O)[C@@]2(C)C[C@@H]1N1CCCCC1 | inactive | inactive | inactive | inactive | inactive | inactive | inactive | inactive | inactive | inactive | inactive | inactive | inactive | inactive | inactive | – | – | – |
| CCCCc1cc2ccccc2c(OCCN(C)C)n1 | inactive | – | – | – | – | inactive | inactive | inactive | – | inactive | inactive | inactive | inactive | inactive | inactive | – | – | – |
| CC(=O)/C=C/C1C(C)=CCCC1(C)C (stereo unspecified) | inactive | inactive | inactive | inactive | – | – | inactive | inactive | – | inactive | inactive | inactive | inactive | inactive | inactive | inactive | – | – |
| CN(C)CC/C=C1\c2ccccc2COc2ccccc21 | inactive | 26.6 µM (active) | – | – | inactive | 29.8 µM (active) | – | inactive | – | – | inactive | inactive | inactive | inactive | inactive | – | inactive | – |
| NCCCN(CCO)CCO | inactive | inactive | inactive | inactive | inactive | inactive | – | inactive | inactive | inactive | inactive | inactive | inactive | inactive | inactive | inactive | inactive | – |
| CCOC(=O)C1=NN(c2ccccc2)C(=O)C1 | inactive | inactive | inactive | inactive | inactive | inactive | – | inactive | – | inactive | inactive | inactive | inactive | inactive | inactive | inactive | – | – |
| CN1CCC(OC(c2ccccc2)c2ccccc2)CC1 | – | inactive | inactive | inactive | – | – | inactive | inactive | inactive | – | inactive | inactive | inactive | inactive | inactive | – | – | – |
| CC(=O)OCCc1ccccc1 | – | inactive | inactive | inactive | inactive | – | inactive | inactive | inactive | inactive | inactive | inactive | inactive | inactive | inactive | – | – | – |
| NC(N)=N/N=C/c1c(Cl)cccc1Cl | – | 29.8 µM (active) | – | inactive | inactive | inactive | 15 µM (active) | inactive | inactive | – | inactive | inactive | inactive | inactive | inactive | – | inactive | – |
| N#CCc1cccc(C(F)(F)F)c1 | inactive | inactive | inactive | inactive | inactive | inactive | – | inactive | inactive | inactive | inactive | inactive | inactive | inactive | inactive | inactive | – | – |
| Cc1cc(O)ccc1N | – | 48.8 µM (active) | – | inactive | inactive | – | – | inactive | – | inactive | inactive | inactive | inactive | inactive | inactive | – | inactive | – |
| N#CCCNCCC#N | inactive | inactive | inactive | inactive | inactive | – | inactive | inactive | inactive | inactive | inactive | inactive | inactive | inactive | inactive | inactive | – | – |
| C[C@@H](C1=C(CCN(C)C)Cc2ccccc21)c1ccccn1 | – | – | inactive | – | inactive | inactive | inactive | inactive | inactive | inactive | inactive | inactive | – | – | – | – | – | – |
| C1=Cc2ccccc2C1 | – | inactive | inactive | inactive | – | – | inactive | inactive | inactive | inactive | inactive | inactive | inactive | inactive | inactive | inactive | – | – |
| CCCC[C@H]1CN(CC2CCOCC2)C(=O)OC12CCN(C1(C)CCN(C(=O)c3c(C)ncnc3C)CC1)CC2 | – | inactive | inactive | – | inactive | – | inactive | inactive | inactive | inactive | inactive | inactive | – | inactive | inactive | inactive | – | – |
| O=C1Nc2cc(Cl)ccc2Oc2ccccc21 | inactive | inactive | inactive | inactive | inactive | – | inactive | inactive | – | – | inactive | inactive | inactive | inactive | inactive | – | inactive | – |
| O=c1[nH]cnc2ccccc12 | inactive | inactive | inactive | inactive | – | inactive | – | inactive | – | inactive | inactive | inactive | inactive | – | – | inactive | – | – |
| Oc1ccc(Cc2ccccc2)cc1 | inactive | – | inactive | – | inactive | inactive | – | – | 22.5 µM (active) | – | inactive | inactive | inactive | inactive | inactive | – | – | – |
| c1ccc(CNCc2ccccc2)cc1 | – | inactive | inactive | inactive | inactive | – | – | inactive | – | inactive | inactive | inactive | inactive | – | – | inactive | – | inactive |
